A short description of experiment [1]: qHTS assay to identify small molecule antagonists of the estrogen related receptor (ERR) signaling pathway from Tox21 library - cell viability counter screen (AID 1224834). Also: nearly all actives have a fitted effect of over 30% in size. Also: potency is read from the fitted curve at half-maximal effect. The method, boiled down: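 Cytotoxicity of test substances is gauged in the same ERR cells used for the antagonist screen, after 17.5 h of compound treatment at 37 C, by CellTiter-Fluor fluorescence measured after 30 min.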

Experiment [2] has as its target Luciferin 4-monooxygenase (Photinus pyralis) (UniProt P08659). The experiment can be described thus: qHTS assay to identify small molecule inhibitors of firefly luciferase (AID 1224835). Also: % is scaled to controls: 0 for no effect and ±100 for the full control effect; nearly all actives have a fitted effect of over 25% in size. The method, boiled down:
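Biochemical qHTS: compounds run as interplate titrations against purified firefly enzyme, with D-luciferin and ATP each at its KM concentration. Light output recorded by CCD imaging.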

Experiment [3] can be described thus: qHTS assay to identify small molecule agonists of the constitutive androstane receptor (CAR) signaling pathway - cell viability counter screen (AID 1224836). Also: % is scaled to controls: 0 for no effect and ±100 for the full control effect; nearly all actives have a fitted effect of over 45% in size. The method, boiled down: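 Fluorescence from CellTiter-Fluor indicates live cells after 23 h exposure. The human hepatoma line expresses hCAR and a CYP2B6-2.2kb reporter. Incubation medium contains 0.75 uM PK11195 (final).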
(qHTS replaces the single test concentration by a dilution series.)

Experiment [4] can be described thus: qHTS assay to identify small molecule antagonists of the constitutive androstane receptor (CAR) signaling pathway - cell viability counter screen (AID 1224837). Also: nearly all actives have a fitted effect of over 45% in size. Also: potency is read from the fitted curve at half-maximal effect. The method, boiled down: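 Multiplexed cytotoxicity read-out for the CAR antagonist screen: double-stable HepG2-CYP2B6-hCAR cells co-treated with 50 nM CITCO (final) and compound over 15 concentrations, incubated 23 hr, then assessed by CellTiter-Fluor fluorescence.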

A short description of experiment [5]: qHTS assay to identify small molecule antagonists of the estrogen related receptor signaling pathway with the pleiotropic PPARgamma coactivator (PGC) from Tox21 10K library - cell viability counter screen (AID 1224840; active = well fitted cell-killing curve with a large enough effect in the repeat runs, not every such curve was filed as active; also: nearly all actives have a fitted effect of over 40% in size; also: potency is read from the fitted curve at half-maximal effect). The method, boiled down:
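Step one, plate 2,000 PGC/ERR cells per well; step two, incubate 6 h at 37 C/5% CO2; step three, pin-transfer compounds; step four, incubate 17.5 h; step five, add CellTiter-Fluor and read fluorescence after 30 min.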

Experiment [6] deals with Thyrotropin receptor (Homo sapiens) (UniProt P16473). The experiment can be described thus: qHTS assay to identify small molecule agonists of the thyroid stimulating hormone receptor (TSHR) signaling pathway (AID 1224843; calls by dose curve; also: % is scaled to controls: 0 for no effect and ±100 for the full control effect; nearly all actives have a fitted effect of over 45% in size). The method, boiled down:
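Steps: seed 800 TSHR-HEK293 cells per well; add test compound and hold 30 min at ambient temperature; dispense cAMP-d2 then anti-cAMP cryptate; incubate 1 h at ambient; measure fluorescence intensity.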

The nature of experiment [7]: qHTS assay to identify small molecule agonists of the hypoxia (HIF-1) signaling pathway - cell viability counter screen (AID 1224844; calls by dose curve; also: nearly all actives have a fitted effect of over 50% in size; also: potency is read from the fitted curve at half-maximal effect). The method, boiled down:
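Tox21 10K compounds were added to HRE-bla ME-180 cells (0.5% dialyzed FBS) and incubated 17 hrs at 37C; ATP-based CellTiter-Glo luminescence then reported cell viability in the same wells.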

Experiment [8] is described as follows: qHTS assay to identify small molecule agonists of H2AX (AID 1224845; active = well fitted activation curve with a large enough effect in the signal ratio in the repeat runs, not every such curve was filed as active; the % refers to the signal ratio; also: % is scaled to controls: 0 for no effect and ±100 for the full control effect). The method, boiled down: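 Wild-type CHO-K1 cells, plated overnight, exposed 3hr at 37C to 15 concentrations (0.76% DMSO final). Lysed, then HTRF anti-pH2AX (S139) cryptate and anti-H2AX-d2 antibodies, 24 hr room temperature; 665/620 nm emission read.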
Experiment [9] is described as follows: qHTS assay to identify small molecule agonists of H2AX - cell viability counter screen (AID 1224847; calls by dose curve; also: top concentration of the series differs between compounds; % is scaled to controls: 0 for no effect and ±100 for the full control effect; nearly all actives have a fitted effect of over 30% in size). The method, boiled down: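 Viability of CHO-K1 (wild type) cells after 3 hr compound exposure was measured by CellTiter-Glo luminescence.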
A short description of experiment [10]: qHTS assay to identify small molecule antagonists of the estrogen related receptor (ERR) signaling pathway from Tox21 library (AID 1224848). Also: nearly all actives have a fitted effect of over 50% in size. Also: potency is read from the fitted curve at half-maximal effect. The method, boiled down:
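Luminescent reporter read-out (ONE-Glo) from NTP's ERR cell line after 18 h treatment at 37 C with DMSO-dissolved Tox21 compounds; cells pre-plated 6 h beforehand at 2,000 per well.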

Experiment [11] can be described thus: qHTS assay to identify small molecule agonists of the estrogen related receptor (ERR) signaling pathway from Tox21 library (AID 1224849; calls by dose curve; also: % is scaled to controls: 0 for no effect and ±100 for the full control effect; nearly all actives have a fitted effect of over 15% in size). The note with it: ERR reporter cell line, ONE-Glo luciferase, 18 h; at 92.4 µM (top of the series) unless noted. The method, boiled down: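 Agonist signal is luciferase luminescence from an ERR reporter cell line treated 18 h at 37 C with DMSO-dissolved compounds, read 30 min after ONE-Glo addition at room temperature.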

A short description of experiment [12]: qHTS RealTime-Glo MT Cell Viability Assay in HepG2 cells - 24 hour (AID 1224867). Also: nearly all actives have a fitted effect of over 50% in size. Also: potency is read from the fitted curve at half-maximal effect. The method, boiled down:
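HepG2 cells were seeded at 600 cells/well together with NanoLuc luciferase and a cell-permeant prosubstrate, preincubated 5 h at 37 C/5% CO2, then pin-dosed with compounds in DMSO. Nonlytic luminescence from viable cells was read at each time point.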

Experiment [13] can be described thus: qHTS RealTime-Glo MT Cell Viability Assay in HEK293 cells - 32 hour (AID 1224868). Also: nearly all actives have a fitted effect of over 50% in size. Also: potency is read from the fitted curve at half-maximal effect. The method, boiled down: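 HEK293 cells were seeded at 600 cells/well together with NanoLuc luciferase and cell-permeant prosubstrate, preincubated 5 h at 37 C/5% CO2, then given compound in DMSO by pintool. Luminescence from viable-cell prosubstrate reduction was read repeatedly over 40 h.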

Experiment [14] in a line: A CellTox Green Cytotoxicity Assay to monitor cytotoxicity in HEK293 cells - 0 hour (AID 1224869). The method, boiled down:
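Cytotoxicity was tracked continuously in HEK293 cells by a DNA-binding dye excluded from viable cells. Compounds were transferred in DMSO 5 h after seeding; fluorescence was recorded at intervals up to 40 h.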

The target in experiment [15] is Nuclear receptor subfamily 1 group I member 3 (Homo sapiens) (UniProt Q14994). The experiment can be described thus: qHTS assay to identify small molecule agonists of the constitutive androstane receptor (CAR) signaling pathway (AID 1224839).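 Also: HepG2 cells stably carrying human CAR and a CYP2B6 luciferase reporter; % is scaled to controls: 0 for no effect and ±100 for the full control effect; nearly all actives have a fitted effect of over 15% in size.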 The method, boiled down:
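Stable hCAR/CYP2B6-2.2kb HepG2 line in DMEM with 10% FBS; compounds (15 concentrations) and 0.75 uM PK11195 final, 24 h at 37 C/5% CO2, then ONE-Glo luminescence after 30 min.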

Experiment [16] can be described thus: qHTS assay to identify small molecule agonists of the hypoxia (HIF-1) signaling pathway (AID 1224846; active = well fitted activation curve with a large enough effect in the signal ratio in the repeat runs, not every such curve was filed as active; the % refers to the signal ratio; also: % is scaled to controls: 0 for no effect and ±100 for the full control effect). The method, boiled down: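 Steps: seed ME-180 HRE-bla cells (2,000/well, 0.5% dialyzed FBS); incubate 5 hrs at 37C; pin-transfer compounds or DMSO; incubate 17 hrs; add LiveBLAzer B/G substrate CCF4-AM; measure reporter activation by FRET.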
Experiment [17] deals with Nuclear receptor subfamily 1 group I member 3 (Homo sapiens) (UniProt Q14994). The experiment can be described thus: qHTS assay to identify small molecule antagonists of the constitutive androstane receptor (CAR) signaling pathway (AID 1224838). Also: potency is read from the fitted curve at half-maximal effect; nearly all actives have a fitted effect of over 40% in size. The method, boiled down:
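Compounds were titrated across 15 concentrations onto HepG2 cells double-stably expressing hCAR and a CYP2B6-2.2kb reporter, together with 50 nM CITCO (final). After 24 h at 37 C, luciferase activity was measured by luminescence.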

A short description of experiment [18]: qHTS assay to identify small molecule agonists of the estrogen related receptor signaling pathway with the pleiotropic PPARgamma coactivator (PGC) from Tox21 10K library (AID 1224842). Also: % is scaled to controls: 0 for no effect and ±100 for the full control effect; nearly all actives have a fitted effect of over 15% in size. The method, boiled down:
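PGC/ERR reporter cell line, 2,000 cells per well, incubated 6 h at 37 C before 23 nL compound in DMSO was added. After 18 h at 37 C, One-Glo luminescence read following 30 min at room temperature.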

A short description of experiment [19]: qHTS assay to identify small molecule antagonists of the estrogen related receptor signaling pathway with the pleiotropic PPARgamma coactivator (PGC) from Tox21 10K library (AID 1224841; call rule not given here). The method, boiled down: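 Antagonism in this quantitative HTS is taken from loss of luciferase signal in PGC/ERR cells. Cells (2,000/well) are treated with compounds in DMSO after a 6 h settling period and read by One-Glo luminescence after 18 h.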

A number with no mark means an inactive call. Results filed as inconclusive are left out. Active and inactive are the calls of the source. Unless noted, calls follow the shape of the dose curve; as a rule, active = well fitted curve in the direction sought with a large enough effect in the repeat runs; inconclusive = weak or mixed curves; inactive = no such curve, though single readings can be large; an effect the other way counts as inactive or inconclusive.

Sequence of Thyrotropin receptor (Homo sapiens) (P16473 whole entry, looked up): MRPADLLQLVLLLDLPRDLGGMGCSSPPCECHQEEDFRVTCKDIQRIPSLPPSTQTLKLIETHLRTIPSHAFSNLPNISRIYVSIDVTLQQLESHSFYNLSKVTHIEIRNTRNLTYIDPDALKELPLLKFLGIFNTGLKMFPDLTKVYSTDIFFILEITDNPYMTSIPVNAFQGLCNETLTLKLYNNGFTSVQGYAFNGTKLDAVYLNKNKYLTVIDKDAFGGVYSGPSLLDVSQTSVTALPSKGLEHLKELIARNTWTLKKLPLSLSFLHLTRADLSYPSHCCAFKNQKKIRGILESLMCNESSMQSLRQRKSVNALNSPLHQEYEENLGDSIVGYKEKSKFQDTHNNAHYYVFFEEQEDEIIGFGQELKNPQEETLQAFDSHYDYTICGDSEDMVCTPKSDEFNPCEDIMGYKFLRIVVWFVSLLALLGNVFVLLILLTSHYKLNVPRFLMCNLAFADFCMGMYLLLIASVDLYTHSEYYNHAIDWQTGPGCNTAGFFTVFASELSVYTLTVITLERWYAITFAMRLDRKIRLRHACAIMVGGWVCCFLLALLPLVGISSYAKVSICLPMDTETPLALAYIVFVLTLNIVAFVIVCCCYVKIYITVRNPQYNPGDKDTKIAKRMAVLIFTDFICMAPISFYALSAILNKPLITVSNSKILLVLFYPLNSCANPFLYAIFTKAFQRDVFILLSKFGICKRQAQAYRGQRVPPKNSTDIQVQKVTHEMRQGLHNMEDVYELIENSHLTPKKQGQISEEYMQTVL
Sequence of Nuclear receptor subfamily 1 group I member 3 (Homo sapiens) (Q14994 whole entry, looked up): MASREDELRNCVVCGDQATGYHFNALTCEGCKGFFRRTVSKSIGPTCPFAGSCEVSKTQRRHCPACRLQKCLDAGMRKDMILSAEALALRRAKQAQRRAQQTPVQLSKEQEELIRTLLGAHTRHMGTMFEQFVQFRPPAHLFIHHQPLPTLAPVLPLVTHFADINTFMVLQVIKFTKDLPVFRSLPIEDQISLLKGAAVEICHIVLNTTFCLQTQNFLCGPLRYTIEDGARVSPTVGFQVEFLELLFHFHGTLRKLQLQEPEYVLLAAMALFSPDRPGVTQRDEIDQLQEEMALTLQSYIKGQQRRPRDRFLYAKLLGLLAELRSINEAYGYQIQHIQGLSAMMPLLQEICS
Sequence of Luciferin 4-monooxygenase (Photinus pyralis) (P08659 whole entry, looked up): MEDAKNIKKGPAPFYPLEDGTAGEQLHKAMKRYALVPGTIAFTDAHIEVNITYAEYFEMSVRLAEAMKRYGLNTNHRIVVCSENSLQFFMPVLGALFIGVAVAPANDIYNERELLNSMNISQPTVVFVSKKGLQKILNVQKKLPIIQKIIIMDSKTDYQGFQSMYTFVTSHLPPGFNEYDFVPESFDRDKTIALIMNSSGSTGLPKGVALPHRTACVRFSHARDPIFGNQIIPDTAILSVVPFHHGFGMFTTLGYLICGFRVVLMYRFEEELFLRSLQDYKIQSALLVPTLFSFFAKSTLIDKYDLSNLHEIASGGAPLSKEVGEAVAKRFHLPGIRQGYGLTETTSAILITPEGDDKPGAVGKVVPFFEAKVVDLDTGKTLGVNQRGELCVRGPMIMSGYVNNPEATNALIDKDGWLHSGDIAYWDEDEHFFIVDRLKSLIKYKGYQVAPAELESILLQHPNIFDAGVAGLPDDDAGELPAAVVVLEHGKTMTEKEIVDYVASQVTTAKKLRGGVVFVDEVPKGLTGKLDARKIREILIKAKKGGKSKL

Consider `CC#N`, for which the Potency entry in experiment [1], in experiment [2], in experiment [3], in experiment [4], in experiment [5] and in [6] was “inactive” in each case. Moreover, the Potency entry in experiment [7], in experiment [8], in experiment [9], in [10], in experiment [12] and in [13] was “inactive” throughout. Also, the Potency entry in [14] was “inactive”. Further, the activity change, positive = activation in experiment [11] was 6.68%.
For the molecule `CN1CCN(CCCN2c3ccccc3Sc3ccc(S(=O)(=O)N(C)C)cc32)CC1`, the Potency in experiment [1] and in experiment [10] was 26.6 µM (active) in each case. The Potency entry in experiment [2], in experiment [15] and in [14] was “inactive” throughout. For the same molecule, the molecule was called inactive in [16]. Besides, in [11], the activity change, positive = activation was -33.1% [at 42.5 µM].
For the molecule `Nc1nccs1`, the Potency result in [1], in [2], in [3], in experiment [4], in experiment [5] and in experiment [7] was “inactive” each time. In addition, the Potency entry in [8], in experiment [9], in experiment [12] and in experiment [13] was “inactive” throughout. Moreover, the outcome in experiment [16] was inactive.
As to `CC1=CC(O)CC(C)(C)C1` (configuration not stated), the Potency result in experiment [1], in [2], in [3], in experiment [4], in [5] and in experiment [6] was “inactive” throughout. Besides, the Potency entry in [7], in experiment [8], in experiment [9], in [12], in [13] and in [14] was “inactive” each time. Also, the result in experiment [16] was inactive. In experiment [11], the activity change, positive = activation was 1.93%.
As to `C[Si](NC1CCCCC1)(NC1CCCCC1)NC1CCCCC1`, the Potency result in [1], in experiment [2], in experiment [3], in experiment [4], in experiment [5] and in experiment [6] was “inactive” in each case. For the same molecule, the Potency entry in [8], in experiment [9], in experiment [12], in [13] and in experiment [14] was “inactive” each time. Also, the Potency in experiment [7] is 19.5 µM (active).
As to `CCC1(C)CC(=O)NC1=O` (configuration not stated), the Potency entry in experiment [1], in experiment [2], in experiment [3], in [4], in [5] and in experiment [7] was “inactive” in each case. Moreover, the Potency entry in [8], in [9], in experiment [12], in [13] and in [14] was “inactive” each time.
Consider `CCCCC1C(=O)N(c2ccccc2)N(c2ccc(O)cc2)C1=O` (configuration not stated), for which the results for the Potency in [1], in experiment [17] and in [10] were 18.8 µM (active), 29.8 µM (active) and 21.1 µM (active), respectively. Moreover, the Potency result in experiment [2], in experiment [3], in experiment [15], in experiment [18], in experiment [8] and in [14] was “inactive” in each case. Also, in [11], the activity change, positive = activation is -65.4% [at 42.5 µM].
Regarding `CCc1nn(CCCN2CCN(c3cccc(Cl)c3)CC2)c(=O)n1CCOc1ccccc1`, the Potency is 29.8 µM (active) in experiment [1], 23.9 µM (active) in experiment [12] and 8.49 µM (active) in experiment [13]. The Potency result in experiment [2], in experiment [4], in [15], in experiment [5], in experiment [6] and in [8] was “inactive” each time. Further, the Potency entry in [14] was “inactive”.
On to `CC(COc1ccc(C(C)(C)C)cc1)OS(=O)OCCCl` (configuration not stated), for which the Potency in experiment [1] is 0.488 µM (active); in experiment [4], 0.274 µM (active); in [17], 1.73 µM (active); in [5], 0.614 µM (active); in [19] it was 1.23 µM (active); in [7], 1.75 µM (active). Moreover, the Potency in experiment [10] is 0.614 µM (active). Also, the Potency result in [2], in experiment [15], in experiment [18], in [6], in experiment [9] and in experiment [12] was “inactive” throughout. The Potency result in experiment [14] is “inactive”. The activity change, positive = activation in experiment [11] is -72.8%.
For `CC(N)CN` (configuration not stated), the Potency result in experiment [1], in [2], in experiment [3], in experiment [4], in experiment [5] and in experiment [6] was “inactive” in each case. Further, the Potency entry in [7], in experiment [8], in experiment [9], in experiment [12], in [13] and in experiment [14] was “inactive” each time. Moreover, in [16], the molecule was classed as inactive.

For the origin of these results see PubChem BioAssay (Tox21).
